TROY NFkB inh: inhibitors of TROY-driven NF-kB signaling, primary screen, Q293 LMP1-TROYcd cells, NF-kB luciferase, uHTS. Q293 LMP1-TROYcd NF-kB luciferase reporter, 4 h. inhibition, % at 10 µM. actives 0.98% (n = 360,000). AID 1347056, 2019;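 active = compounds whose plate-normalised and pattern-corrected inhibition of the luciferase reporter signal at the single screening dose is 50% or more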
TWEAK Fn14 block: inhibitors of TWEAK-Fn14 signaling, primary screen, luciferase reporter cells, uHTS; inhibition, % at 10 µM; actives 2% (n = 360,000); TWEAK-stimulated Fn14 reporter cells, luciferase luminescence, 8 h; in the data active = inhibition above about 50%
HIF-2a inh: HIF-2a reporter inhibitors, primary screen, luminescence, 786-0 RCC cells; 786-0 RCC cells HIF-2a reporter, luciferase luminescence, overnight; inhibition, % at 18.8 µM; actives 0.72% (n = 360,000);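 active = inhibition of the luminescence signal of 40% or more relative to plate controls, in a single-dose primary screen at 18.75 µM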
LMP1 NFkB inh: EBV LMP1-driven NF-kappaB luciferase reporter inhibitors, primary screen, cell-based, luminescence, single point; LMP1-induced NF-kappaB luciferase reporter cells; AID 504558, 2011; actives 0.69% (n = 350,000); inhibition, % at 12.5 µM; in the data active = inhibition above about 41%
TRPM1 prom inh: inhibitors of MITF-dependent TRPM1 promoter reporter, primary screen, cell-based, SK-MEL-5, single point, luciferase; SK-MEL-5 TRPM1 promoter luciferase, 24 h; inhibition, % at 12.5 µM; actives 0.83% (n = 330,000);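 active = mean inhibition across replicates of 60% or more, whatever share of single replicates reaches that level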
Peg3 prom inh: Peg3 promoter-driven luciferase inhibitors, primary screen, cell-based, HeLa, luciferase luminescence; HeLa PEG-Prom luciferase reporter, overnight; inhibition, % at 20 µM; actives 1.7% (n = 360,000);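 active = inhibition of at least 50% at 20 µM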
A number is an active result; 0 = inactive; - = no result shown. Compounds with a hit are over-represented: about 4% of the library has one in this group of screens.

SMILES	TROY NFkB inh	TWEAK Fn14 block	HIF-2a inh	LMP1 NFkB inh	TRPM1 prom inh	Peg3 prom inh
CCc1ccc(-c2csc(NC(=O)C3CC(=O)N(c4ccc5c(c4)OCCO5)C3)n2)cc1 (stereo not given)	0	75	0	0	0	0
Cc1ccc(NC(=S)NC(=O)c2ccc(F)cc2)cc1S(=O)(=O)Nc1cccc(Cl)c1	50	68	0	0	0	0
Cc1cc(C)nc(Oc2ccc(Br)cc2)n1	0	0	0	0	0	0
COc1cc(/C=N/NC(N)=S)cc(Br)c1OCc1ccccc1F	0	64	0	0	0	0
O=C(Nc1ccccc1)Nc1nnc(-c2ccccc2)o1	0	0	0	0	0	0
CCCc1nnc(NC(=O)C(=O)NCCN(C)C)s1	0	0	0	0	0	0
Cc1ccc(NC(=O)c2ccccc2SCC(=O)N2CCCC2)cc1S(=O)(=O)N(C)C	0	0	0	0	0	0
O=C(Cc1ccc(Cl)cc1)Nc1ccc(-c2nnc(-c3ccco3)o2)cc1	0	0	0	0	0	0
COc1ccccc1CNc1nc(NCc2ccccc2SC)c2sccc2n1	55	90	0	-	-	0
CCOc1ccc2nc(N3CCC(C(=O)N4CCN(c5ccccn5)CC4)CC3)sc2c1	0	51	0	0	0	0
Cn1c(C(=O)OCC(=O)NCCc2ccccc2)cc2sccc21	0	53	0	0	0	0
CCCCCCCCNC(C)C(O)c1ccc(SC(C)C)cc1 (stereo not given)	0	0	0	0	83	104
COc1ccccc1OCC(=O)Nc1cc(Cl)ccc1N1CCCCC1	0	0	0	0	0	0
Clc1ccc(CSc2nnc(-c3ccc4c(c3)OCO4)o2)cc1	0	0	0	0	0	0
CCOc1ccc(-n2c(-c3ccc(Br)cc3)c[n+]3c2CCCCC3)cc1	0	0	0	0	63	0
COc1cc2c3c(cccc3c1)C(=O)N(CCN1CCCC1)C2=O	0	0	0	0	-	102
O=C(NC1CCSc2ccccc21)c1ccccc1Br (stereo not given)	0	0	0	0	0	0
CCC(=O)N(C)C[C@@H]1Oc2ncc(Br)cc2C(=O)N([C@H](C)CO)C[C@H]1C	0	0	0	0	-	0
c1cc2cc(CNc3nc(NCC4CC4)nc4ccsc34)ccc2o1	0	0	0	-	-	0
O=C(NC12CC3CC(CC(C3)C1)C2)N1CCN(c2nc(-c3ccccc3)cs2)CC1	-	71	0	0	0	0
CCN1CCN(c2ccc(S(=O)(=O)N3CCCCC3)cc2NC(=O)/C=C/c2ccc(Cl)cc2)CC1	0	0	0	0	89	85
C=CCSC(=S)NC1CCS(=O)(=O)C1 (stereo not given)	0	0	0	0	69	0
Cc1cccc(NC(c2ccc(C)s2)c2ccc3ccc(C)nc3c2O)n1 (stereo not given)	0	0	66	0	0	0
O=c1c(Cl)c(Cl)cnn1Cc1ccc(F)cc1	0	80.5	0	0	81.1	73.9
Cc1nnc(SCC(=O)NC2CCCC2)n1C(C)C	0	0	0	0	0	0
SMILES	TROY NFkB inh	TWEAK Fn14 block	HIF-2a inh	LMP1 NFkB inh	TRPM1 prom inh	Peg3 prom inh
CC(NC(=O)c1cc(S(=O)(=O)N2CCOCC2)ccc1N1CCCC1)c1ccc(Cl)c(Cl)c1 (stereo not given)	0	0	0	0	0	0
Cc1nc(Nc2nc(CSc3nc4ccccc4[nH]3)cc(=O)[nH]2)nc2ccccc12	0	92	0	0	0	102
Cc1cc(C)c(OCC(=O)NCC(C)(C)N2CCOCC2)c(C)c1	0	0	0	0	0	0
Cc1cc(NC(=O)c2ccc3c(c2)OCCO3)no1	0	77.3	0	60.1	0	0
COc1ccc(-c2nnc(OC)c3ccccc23)cc1	0	0	0	0	0	0
CC(c1ccco1)N(C(=O)c1cc(Cl)cc(Cl)c1)c1ccccn1 (stereo not given)	0	0	0	0	0	0
CCn1c(CNC(=O)C2CCCCC2)cc2cc(C)ccc21	0	54	0	0	0	0
CC(C)[C@H](NC(=O)N1c2ccccc2NC(=O)[C@@H]1C(C)C)C(=O)N[C@@H](Cc1c[nH]c2ccccc12)C(=O)O	0	0	0	0	0	0
CCOCCn1ccc2c(OCC(=O)Nc3ccc(OC)c(OC)c3)cccc2c1=O	0	0	0	0	0	0
NS(=O)(=O)c1ccc(Nc2nc(-c3ccc4ccccc4c3)cs2)cc1	0	0	0	0	0	0
O=C(/C=C1\NC2(CCCC2)Cc2ccccc21)C(=O)N/N=C/c1ccccc1O	0	0	0	43.7	0	0
CN1CCC(N(C)S(=O)(=O)c2ccc(NC(=O)COc3cccc(Cl)c3)cc2)CC1	0	0	0	0	0	0
C=CCn1c(NC(=O)c2ccccc2Cl)c(C#N)c2nc3ccccc3nc21	65.8	0	0	0	0	0
O=C1C(=O)c2ccccc2C(O)=C1c1ccccc1F	0	0	0	0	0	0
NC(=O)C1CCN(CC(O)COc2ccc(-c3ccccc3)cc2)CC1 (stereo not given)	0	106.9	0	0	0	0
COC(=O)/C=C\C(C#N)(C#N)N=Cc1ccc(OC)cc1	0	0	0	0	0	105
Cc1ccc(NC(=O)c2cc(N3C(=O)C=CC3=O)ccc2Cl)cc1C	0	0	0	0	0	80
CN(C)CCn1c(=N)n(CC(O)c2ccc(Cl)c(Cl)c2)c2ccccc21 (stereo not given)	0	0	0	0	0	0
COc1ccc(C(=O)Nc2ccccc2C(=O)N/N=C/c2cccc3ccccc23)cc1	0	77.8	0	0	0	0
c1ccc2sc(-n3cc(C4CCCCC4)nn3)nc2c1	0	0	0	-	-	-
Cc1ccc(-n2c(C)cc(C(=O)COc3cccnc3[N+](=O)[O-])c2C)cc1	0	63	59	0	0	0
CCO[C@H]1OC(C(=O)N2CCCCCCC2)=C[C@@H](C)[C@@H]1CCCO	0	0	0	0	0	0
COc1cc(/C=C2\SC(c3ccc(C)cc3)=NC2=O)cc(OC)c1O	0	0	0	0	0	0

Screening results as filed in PubChem BioAssay.
